Our source for the growth values is PubChem BioAssay (NCI).

Structures are written as SMILES. This is part of a sample that, as a whole, favours compounds with a hit. Of some 83,000 tested, about 20% had one in any assay.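 Values shown are percent growth following 48 h exposure of cells in 96-well plates to a single concentration of compound; below 10 was considered active.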 The source made the active and inactive calls.

For the experiment, the system named is HL-60(TB) leukemia. Kind of experiment: NCI-60 one-dose screen, 48 h (100 = growth as untreated, 0 = no growth, -100 = all killed). Conditions: 10 µM unless noted.
With `CCOC(=O)c1c2c(c(C)n1C)-c1nn(Cc3ccc(OC)cc3)cc1CC2`, the growth was 73.1% (inactive).

`Nc1cc2c(cc1Br)-c1c(C(=O)O)cccc1C2O` (stereo unspecified): the growth was 77.8% (inactive).

On to `CCOC(=O)NC1=NCC(C)(C)S1`, for which the growth is 67.9% (inactive).

As for `CC1(C=O)NC(=O)NC1=O` (stereo unspecified), the growth was 87.5% (inactive).

In the case of `Cc1ccc2nc(-c3cc4c([nH]c5ccccc54)c(-c4ccc(F)c(F)c4)n3)[nH]c2c1`, the growth is 48.5% (inactive).

Regarding `COc1cc(/C=C/C(=O)C(=Cc2ccc(F)c(F)c2)C(=O)/C=C/c2ccc(O)c(OC)c2)ccc1O`, the growth was 16.6% (inactive).

Turning to `CS(=O)(=O)Nc1cc(-c2ccc3ncnc(Nc4ccc5c(cnn5Cc5cccnc5)c4)c3c2)cnc1Cl`, the growth was 33.6% (inactive).

With `Nc1nc(Nc2ccc(OCc3cccc(F)c3)cc2)c2c(n1)[nH]c1ccc(O)cc12`, the growth was -64.8% (active).

Consider `N#C/C(=C\c1ccc(-c2ccc(Br)cc2)o1)c1nc(-c2cccs2)cs1`, for which the growth is 92.7% (inactive).

As to `CCOC(=O)C1=C(C)NC(=O)NC1c1cc(=O)oc2ccc(C)cc12` (stereo unspecified), the growth was 97.6% (inactive).

Take `CC[C@]12C=CCN3CC[C@@]4(c5ccc(OC)cc5N(C)[C@H]4[C@@](O)(C(=O)OC)[C@@H]1OC(=O)CCC(=O)O[C@H]1CC[C@H]4[C@@H]5CC[C@H]6CC(=O)CC[C@]6(C)[C@H]5CC[C@]14C)[C@@H]32`: the growth was -38.2% (active).

For the compound `NS(=O)(=O)Oc1cccc(-c2nc3sccn3c2-c2ccccc2)c1`, the growth is 0.181% (active).

On to `Cc1nc2c(c(N3CCCc4ccccc43)n1)CCC2`, for which the growth is -42.3% (active).

On to `O=C(CCl)Nc1ccc(Cc2ccc(NC(=O)CCl)cc2)cc1`, for which the growth is -18.3% (active).

For the compound `CCCC(=O)OCC1OC(n2cnc3c(=S)nc(N)[nH]c32)C(OC(=O)CCC)C1OC(=O)CCC` (stereo unspecified), the growth was 13.2% (inactive).

Regarding `CCn1c(SCC(=O)N/N=C(\C)c2ccc(Cl)cc2)nc2c1c(=O)n(C)c(=O)n2C`, the growth was 101% (inactive).

On to `CC1=CC(=O)c2cccc(NC3=NCCO3)c21`, for which the growth is 100% (inactive).

On to `CC1(C)NC(=S)NC1=O`, for which the growth is 89.9% (inactive).

Consider `COc1cc(OC)cc(-c2ccc(-c3ccc(C(=N)N)cc3)s2)c1`, for which the growth was -57.8% (active).

For the compound `O=c1[nH]c2ccccc2cc1-c1nc2ccncc2[nH]1`, the growth was 25.9% (inactive).

As for `CCCCCCCCCCCCNC(=O)[C@H]1CSC(c2cc3ccccc3s2)N1` (stereo partly specified), the growth is -33.3% (active).

Consider `O=c1cc(-c2ccccc2)oc2c1ccc1ccccc12`, for which the growth was 106% (inactive).

`COc1nc(OC)nc(-c2cc(C(=O)c3ccc(Br)cc3)n3cc(C)cc(C)c23)n1`: the growth is 99% (inactive).

Take `O=S(=O)(NCCCNc1cc(-c2cn(-c3ccccc3)nc2-c2cccc(O)c2)ccn1)c1ccc(F)cc1`: the growth is 30.5% (inactive).

In the case of `COc1cc(C=Nc2oc(-c3ccccc3)c(-c3ccccc3)c2C#N)cc(CN2CCCC2)c1O`, the growth is 102% (inactive).

As to `O=C1c2ccc3c4c(ccc(c24)C(=O)N1CCNCc1ccccc1)C(=O)N(CCNCc1ccccc1)C3=O`, the growth is -34.6% (active).
